# From PubChem BioAssay AID588331 (National Center for Advancing Translational Sciences (NCATS), 2011)
# Inconclusive results are not listed. Activity calls are given as the source filed them. The call rests on the fitted dose curve; in most records, active means well fitted inhibition curve with a large enough effect; inconclusive means small, poorly fitted or top-dose-only effect; inactive means flat fitted curve, though single readings scatter.
# System: Trypanosoma brucei 6-phosphofructokinase (PFK)
# Assay: Confirmatory Assay to Find Inhibitors of T. brucei phosphofructokinase: High F6P
# Settings: Kinase-Glo luminescence; series mostly up to 57.5 µM; activity change, negative = inhibition: at the top concentration
# Text: Various species of the protozoan family Trypanosomatidae are responsible for a range of serious human diseases in tropical and subtropical areas of the world. […] Many of the disorders caused by trypanosomatids are fatal if left untreated, but most currently used drugs are inefficient and toxic. […] Oxidative metabolism involving the mitochondrial tricarboxylic acid cycle and oxidative phosphorylation are repressed in these parasites, and recent RNA interference (RNAi) experiments have shown that even partial depletion of certain individual glycolytic enzymes can lead to the death of cultured parasites. One such glycolytic enzyme, phosphofructokinase (PFK), catalyzes the formation of fructose-1,6-bisphosphate (F1,6BP) and ADP from fructose-6-phosphate (F6P) and ATP, and in many metabolic circumstances makes an important contribution to the control of flux through the glycolytic pathway. As a specific glycolytic target, PFK is particularly attractive as it catalyzes the first irreversible step in glycolysis, and structural and kinetic studies have shown very substantial and essential differences from corresponding host enzymes, allowing for the discovery of parasite-selective inhibitors. A luminescent secondary assay was also performed that used luciferase-based nucleotide detection (ADP-Glo, Promega) similar to the qHTS, but that alternatively used saturating concentrations (10x Km concentrations) of ATP or F6P to determine if inhibitor potencies were shifted due to particular substrate competition. […] NIH Molecular Libraries Probe Production Network [MLPCN] NIH Chemical Genomics Center [NCGC] Grant: 1 R03 MH092153-01 PI Name: Malcolm Walkinshaw, University of Edinburgh
# Substrate buffer was dispensed into white, solid 1536-well plates at 3 uL/well in 0.1M triethanolamine (TEA) buffer, pH 8.0, containing final concentrations of 5 mM MgCl2 and 0.01% Tween20. Standard substrate buffer contained 0.5 mM fructose-6-phosphate (F6P) and 0.1 mM ATP, high ATP substrate buffer contained 0.5 mM fructose-6-phosphate (F6P) and 1mM ATP, high F6P substrate buffer contained 5mM fructose-6-phosphate (F6P) and 0.1 mM ATP, and high ATP/F6P buffer contained 5 mM fructose-6-phosphate (F6P) and 1 mM ATP. Then, 23 nl of compounds or DMSO were delivered to each well using a pin tool. One uL of T. brucei PFK (0.1 M TEA, 0.01% Tween20, 0.1% bovine serum albumin (BSA) and 1.25 nM PFK, final concentrations) was then dispensed, and plates were incubated at room temperature for 45 min. The luminescent detection reagent, Kinase-Glo Plus (Promega), was then added at 2ul/well and incubated for ten minutes at room temperature. The plates were measured on a ViewLux plate reader for luminescent signal using a clear filter with a one second exposure. The %Activity was determined from the corrected luminescence values. 1x (1.25nM) and 0x PFK enzyme controls (untreated) were included to normalize %Activity of identified inhibitors; 0x enzyme values corresponded to 100%Activity (full inhibition), while 1x PFK enzyme values were used to normalize 0% Activity (no inhibition).
SMILES,Potency,"activity change, negative = inhibition"
Cc1cc(N(C)S(=O)(=O)c2ccc(NC(=O)Cc3ccc(Cl)c(Cl)c3)cc2)no1,16.3 µM (active),
COc1ccc(CC(=O)Nc2ccc(S(=O)(=O)Nc3cc(C)on3)cc2)cc1C,,1.36% (inactive)
COc1ccc(CC(=O)Nc2ccc(S(=O)(=O)Nc3cc(C)on3)cc2)cc1OC,,4.52% (inactive)
Cc1cc(NS(=O)(=O)c2ccc(C(=O)NCc3ccc(Cl)c(Cl)c3)cc2)no1,25.9 µM (active),
Cc1cc(NC(=O)c2ccc(NC(=O)Cc3ccc(Cl)c(Cl)c3)cc2)no1,,3.41% (inactive)
Cc1cc(NS(=O)(=O)c2ccc(NC(=O)C(C)(C)c3ccc(Cl)c(Cl)c3)cc2)no1,,-0.0491% (inactive)
Cc1cc(NS(=O)(=O)c2ccc(NC(=O)Cc3ccc(Cl)c(Cl)c3)cc2)on1,3.26 µM (active),
O=C(Cc1ccc(Cl)c(Cl)c1)Nc1ccc(S(=O)(=O)O)cc1,5.17 µM (active),
O=C(Cc1ccc(Cl)c(Cl)c1)Nc1ccc(S(=O)(=O)Nc2ccon2)cc1,2.06 µM (active),
O=C(Cc1ccc(Cl)c(Cl)c1)Nc1ccc(S(=O)(=O)Nc2cccc(O)c2)cc1,14.6 µM (active),
Cc1cc(NS(=O)(=O)c2ccc(NS(=O)(=O)Cc3ccc(Cl)c(Cl)c3)cc2)no1,,7.09% (inactive)
Cc1cc(NS(=O)(=O)c2ccc(NC(=O)Cc3ccc(Cl)c(F)c3)cc2)no1,8.19 µM (active),
Cc1cc(NS(=O)(=O)Cc2ccc(NC(=O)Cc3ccc(Cl)c(Cl)c3)cc2)no1,16.3 µM (active),
CCOC(=O)c1cccc(NS(=O)(=O)c2ccc(NC(=O)Cc3ccc(Cl)c(Cl)c3)cc2)c1,,6.32% (inactive)
Cc1cc(NS(=O)(=O)c2ccc(NC(=O)Cc3ccccc3)cc2)no1,,-9.12% (inactive)
O=C(Cc1ccc(Cl)c(Cl)c1)Nc1ccc(S(=O)(=O)Nc2cccc(C(=O)O)c2)cc1,4.61 µM (active),

SMILES,Potency,"activity change, negative = inhibition"
Cc1cc(NS(=O)(=O)c2ccc(NC(=O)Cc3ccc(Cl)c(C(F)(F)F)c3)cc2)no1,5.8 µM (active),
Cc1cc(NC(=O)c2csc(NC(=O)Cc3ccc(Cl)c(Cl)c3)n2)no1,,2.82% (inactive)
O=C(Cc1ccc(Cl)c(Cl)c1)Nc1ccc(S(=O)(=O)Nc2cncnc2)cc1,9.19 µM (active),
Cc1cc(N[S+](=O)([O-])c2ccc(NC(=O)Cc3ccc(Cl)nc3)cc2)no1,,-2.67% (inactive)
Cc1cc(NS(=O)(=O)CCNC(=O)Cc2ccc(Cl)c(Cl)c2)no1,,4.19% (inactive)
Cc1cc(NS(=O)(=O)c2ccc(N(C)C(=O)Cc3ccc(Cl)c(Cl)c3)cc2)no1,10.3 µM (active),
Cc1cc(NS(=O)(=O)c2ccc(NC(=O)Cc3ccc(C)c(C)c3)cc2)no1,,-3.32% (inactive)
O=C(Cc1ccc(Cl)c(Cl)c1)Nc1ccc(S(=O)(=O)Nc2ccc(C(=O)O)cc2)cc1,4.11 µM (active),
Cc1cc(N[S+](=O)([O-])c2ccc3cc(NC(=O)Cc4ccc(Cl)c(Cl)c4)ccc3c2)no1,36.6 µM (active),
Cc1cc(NS(=O)(=O)c2ccc(NC(=O)Cc3ccc(Cl)c(Cl)c3)cc2)no1,3.66 µM (active),
Cc1cc(NS(=O)(=O)c2ccc(NC(=O)Cc3ccc(Cl)c(Cl)c3)cc2)n(C)n1,13 µM (active),
Cc1cc(NS(=O)(=O)c2ccc(NC(=O)c3ccc(Cl)c(Cl)c3)cc2)no1,,-3.99% (inactive)
Cc1cc(NS(=O)(=O)C2CCN(C(=O)Cc3ccc(Cl)c(Cl)c3)CC2)no1,,-0.566% (inactive)
Cc1cc(NS(=O)(=O)c2ccc(NC(=O)Cc3ccc(Cl)cc3)cc2)no1,20.6 µM (active),
O=C(Cc1ccc(Cl)c(Cl)c1)Nc1ccc(S(=O)(=O)Nc2ccn[nH]2)cc1,5.8 µM (active),
